Records with an inconclusive call do not appear. Active and inactive are the calls of the source. The call rests on the fitted dose curve; in most records, active means well fitted curve in the direction sought with a large enough effect; inconclusive means small, poorly fitted or top-dose-only effect, or another doubt; inactive means no such curve, though single readings can be large; an effect the other way counts as inactive or inconclusive.

A short description of test [1]: BET inhibitor-based combinations targeting novel dependencies in MECOM-rearranged (r) AML: OCI-AML3 cell line (AID 2202232). Further: nearly all actives have a fitted effect of over 35% in size. To be noted: CellTiter-Glo luminescence, 48 h; Potency: OCI-AML3 viability; series mostly up to 46 µM. In outline:
(§1)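 Readout: CellTiter-Glo luminescence. Exposure: 48 h, 11 concentrations, 500 cells/well. Metric: AUC and within-line Z-AUC after DMSO/empty-well normalization.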
Background: ATP-based viability assays read luminescence as a measure of living cells.

Test [2] is described as follows: BET inhibitor-based combinations targeting novel dependencies in MECOM-rearranged (r) AML: AML-191 cell line (AID 2202236; further: nearly all actives have a fitted effect of over 35% in size). To be noted: AML-191 viability, CellTiter-Glo luminescence, 48 h; series mostly up to 46 µM. In outline:
as §1

A short description of test [3]: BET inhibitor-based combinations targeting novel dependencies in MECOM-rearranged (r) AML: HNT-34 cell line (AID 2202234). Further: nearly all actives have a fitted effect of over 35% in size. The following applies: HNT-34 AML viability, CellTiter-Glo luminescence, 48 h; series mostly up to 46 µM. In outline: (§2)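 Seeding density was 500 cells/well, and drug exposure lasted 48 hr under standard culture conditions. Read-out used CellTiter-Glo reagent with a 15 min room-temperature incubation before luminescence measurement; AUC and Z-AUC summarize the normalized responses.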

Test [4] can be described thus: BET inhibitor-based combinations targeting novel dependencies in MECOM-rearranged (r) AML: AML-194 cell line (AID 2202237; further: nearly all actives have a fitted effect of over 40% in size). To be noted: AML-194 (MECOM-r AML) viability, CellTiter-Glo, 48 h; series mostly up to 46 µM. In a few lines: as §1
A short description of test [5]: BET inhibitor-based combinations targeting novel dependencies in MECOM-rearranged (r) AML: UCSD-AML1 cell line (AID 2202235). Further: nearly all actives have a fitted effect of over 40% in size. The following applies: UCSD-AML1 AML cells viability, CellTiter-Glo, 48 h; series mostly up to 46 µM. In outline:
as §2

A short description of test [6]: BET inhibitor-based combinations targeting novel dependencies in MECOM-rearranged (r) AML: MV-4-11 cell line (AID 2202233). Further: nearly all actives have a fitted effect of over 45% in size. The following applies: MV-4-11 AML viability, CellTiter-Glo luminescence, 48 h; series mostly up to 46 µM. In a few lines: as §2
Potency means the concentration at half of the fitted maximal effect.

With `NC(=O)c1cccc2c(NC(CN3CCC3)c3ccc(Cl)c(C(F)(F)F)c3)ncnc12` (configuration not stated), the Potency is 1.48 µM (active) in test [1] and 20.9 µM (active) in test [2].

For `Cc1onc(-c2ccccc2)c1-c1ccc(S(N)(=O)=O)cc1`, the Potency result in test [1], in test [3] and in test [4] was “inactive” each time.

With `C[C@H](NC(=O)C(=O)Nc1ccccc1C(C)(C)C)C(=O)N[C@@H](CC(=O)O)C(=O)COc1c(F)c(F)cc(F)c1F`, the Potency in test [1] was 10.5 µM (active); in test [2], 20.9 µM (active).

With `CC/C(=C(/c1ccc(O)cc1)c1ccc(OCCNC)cc1)c1ccccc1`, the Potency in test [1] is 14.8 µM (active); in test [3], 23.5 µM (active); in test [5] it was 9.34 µM (active); in test [2] it was 13.2 µM (active); in test [4] it was 13.2 µM (active).

As for `CCOC(=O)c1c(CSc2ccccc2)n(C)c2cc(Br)c(O)c(CN(C)C)c12`, the Potency in test [1] and in test [3] was 11.8 µM (active) throughout.

As for `Cc1cccc(/C=N/Nc2cc(N3CCOCC3)nc(OCCc3ccccn3)n2)c1`, the Potency in test [6] is 7.42 µM (active).

Take `C/C(=C\C(=O)Nc1ccccc1C(=O)O)c1ccc2ccccc2c1`: the Potency entry in test [1], in test [3], in test [5] and in test [4] was “inactive” in each case.

For the molecule `N#Cc1ccc(Cn2cncc2CN2CCN(c3cccc(Cl)c3)C(=O)C2)cc1`, the Potency is 2.95 µM (active) in test [1], 1.66 µM (active) in test [3] and 3.72 µM (active) in test [5].

Turning to `Clc1ccc(COC(Cn2ccnc2)c2ccc(Cl)cc2Cl)cc1` (configuration not stated), the Potency in test [6] is 20.9 µM (active).

As for `COC1=C(OC)C(=O)C(CCCCCCCCCCO)=C(C)C1=O`, the values for the Potency in test [1] and in test [2] were 16.6 µM (active) and 18.6 µM (active), respectively.

On to `Nc1ncc(C(=O)NC2CN(C(=O)C3CC3)C2)c2ccc(-c3cccc(F)c3)nc12`, for which the results for the Potency in test [1] and in test [6] were 7.42 µM (active) and 10.5 µM (active), respectively. Besides, in test [4], the Potency result was “inactive”.

For the molecule `CN[C@@H](C)C(=O)N[C@H](C(=O)N1CCC[C@H]1C(=O)Nc1snnc1-c1ccccc1)C1CCCCC1`, the Potency entry in test [1] and in test [3] was “inactive” each time. The Potency in test [5] was 1.86 µM (active); in test [4], 3.32 µM (active).

Consider `CN1CCN(c2nc(C3=C(c4c[nH]c5ccccc45)C(=O)NC3=O)c3ccccc3n2)CC1`, for which the Potency in test [6] was 1.86 µM (active).

For the molecule `Nc1ncnc(Nc2ccc(OCc3ccccc3)c(Cl)c2)c1/C=N/OCCN1CCOCC1`, in test [1], the Potency entry is “inactive”. In addition, in test [3], the Potency was 23.5 µM (active).

For `O=C(NCc1ccncc1)C12C[C@H]3C[C@@H](C1)CC(c1ccc(Cl)cc1)(C3)C2`, in test [1], the Potency was 20.9 µM (active). The Potency result in test [5] was “inactive”.

These data come from PubChem BioAssay (NCATS).
